Compound activity as filed in PubChem BioAssay.
S1P3 antagonist: blocks the human S1P3 receptor. inhibition, % at 4.98 µM. Q99500. actives 0.27% (n = 170,000). CHO S1P3 NFAT-BLA reporter, FRET fluorescence, antagonist mode;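 active = inhibition above the plate cutoff, the mean inhibition of test wells on that plate plus 3 SD, cut at about 28% in these data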;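 also: cells challenged with S1P at its EC80 of 0.8 µM; blue over green emission ratio from cleaved BLA substrate after 4 h stimulation; 0% = S1P-stimulated wells and 100% = unstimulated DMSO-only wells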
PERK inh: blocks human PERK kinase. CHO PERK-DD fusion, SEAP luminescence translation reporter. AID 1416. actives 0.17% (n = 220,000). inhibition, % at 5.6 µM. Q9NZJ5;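 active = inhibition above the mean inhibition of all tested compounds plus 3 SD, set separately per screening campaign, cut at about 2.9% in these data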;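 also: PERK kinase domain activated by AP20187 dimerizer at 100 nM; 0% = DMSO with dimerizer and 100% = rapamycin at 8.4 µM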
S1P4 antagonist: antagonists of human S1P4 receptor; S1P4-expressing cells, antagonist mode, reporter read-out; actives 0.26% (n = 220,000); AID 1510; inhibition, % at 4.98 µM; in the data active = inhibition above about 29%;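 also: 0% = wells stimulated with agonist and 100% = vehicle wells without agonist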
Target sequence (O95977 whole entry, looked up): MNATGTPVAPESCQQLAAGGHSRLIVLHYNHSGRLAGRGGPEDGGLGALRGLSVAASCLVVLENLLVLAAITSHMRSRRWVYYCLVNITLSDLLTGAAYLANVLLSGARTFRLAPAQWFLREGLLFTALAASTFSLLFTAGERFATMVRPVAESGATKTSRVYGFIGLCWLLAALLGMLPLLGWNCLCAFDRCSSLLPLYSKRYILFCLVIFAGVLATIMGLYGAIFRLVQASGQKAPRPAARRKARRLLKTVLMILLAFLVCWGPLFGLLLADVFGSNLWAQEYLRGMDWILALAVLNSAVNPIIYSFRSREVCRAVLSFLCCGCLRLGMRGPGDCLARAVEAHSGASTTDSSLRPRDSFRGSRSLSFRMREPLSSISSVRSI
S1P4 ag: activates the human S1P4 receptor. O95977. S1P4-expressing cell line, agonist reporter assay. actives 0.35% (n = 220,000). AID 1509. activation, % at 4.98 µM; in the data active = activation above about 11%;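 also: 0% = DMSO vehicle and 100% = reference agonist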
Calpain2 inh: inhibitors of pig calpain II | purified calpain II, fluorogenic peptide substrate, 30 min | inhibition, % at 16 µM | actives 0.37% (n = 220,000) | AID 1236;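 active = inhibition above about 50%, limit read from the data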
* hit, by the source's call; nt = no result shown. An excerpt weighted towards active compounds, which were near 1.3% of everything screened.

SMILES	S1P3 antagonist	PERK inh	S1P4 antagonist	S1P4 ag	Calpain2 inh
CCc1ccc(C(=O)COC(=O)c2cncc(Br)c2)cc1	-9	-1	-9	-1	10
O=C(Nc1ccccc1)c1cc2n(n1)C(C(F)(F)F)CC(C1CC1)N2 (stereo not drawn)	-3	0	10	-1	15
Cc1ccc(N2CC(C(=O)Nc3cc(C)on3)CC2=O)cc1 (stereo not drawn)	nt	2.9*	2	2	-5
COc1ccc(-c2cc(-c3nnc(COC(=O)c4ccncc4)o3)c3ccccc3n2)cc1OC	-5	0	2	1	-134
O=C(CN1C(=O)NC2(CCCC2)C1=O)OCc1cc(=O)n2cc(Br)ccc2n1	0	1	5	-1	-16
O=C(O)c1ccc(S(=O)(=O)c2ccc3c(c2)C(=O)N(Cc2ccco2)C3=O)cc1	106*	1	-10	0	0
COc1ccc(N(C(C)C(=O)N2CCC(Cc3ccccc3)CC2)S(C)(=O)=O)cc1 (stereo not drawn)	-8	0	-3	0	30
CCN(CC)S(=O)(=O)c1ccc(C)c(NC(=S)NC2CCCCC2)c1	-6	-1	2	0	16
CCN(CC)c1ccc(NC(=S)NC(=O)c2cccs2)cc1	-10	-1	3	0	35
CCOC(=O)c1cnc(SC2CCc3ccccc3C2=O)nc1N (stereo not drawn)	1	0	-16	0	59*
Cc1nc(-c2ccccc2)sc1C(=O)CSc1ccc(Cl)cc1	nt	1	-9	0	64*
CCC(=O)NCc1c(Cl)cccc1-n1cccc1	nt	1	5	-1	-1
O=C(NCCc1c[nH]c2ccccc12)C1CCC(Cn2c(=S)[nH]c3ccccc3c2=O)CC1 (stereo not drawn)	nt	-2	-10	-3	-219
O=P(CCCCCCCCCP(=O)(c1ccccc1)c1ccccc1)(c1ccccc1)c1ccccc1	nt	-1	-13	1	57*
Cn1nnnc1SCC(=O)NC1CCCCC1	-63	0	-9	-2	57*
N#CCCN(C(=O)COC(=O)C1CCN(S(=O)(=O)c2cccs2)CC1)c1ccccc1	7	1	2	-1	22
COc1ccc(C(=O)NN/C(=N/S(=O)(=O)c2ccc(C)cc2)c2ccccc2)cc1	1	-1	-6	-1	-7
S=c1nc(C2COc3ccccc3O2)[nH][nH]1 (stereo not drawn)	-17	0	-19	0	-6
CCCCn1c(=O)[nH]c2nc3cc(N)ccc3nc2c1=O	11	0	-13	2	-16
COc1ccc(C(=O)CSc2nc(C(C)(C)C)nc3ccccc23)cc1	-16	-1	-17	2	53*
COC(=O)c1ccc(C2c3c(oc4ccc(Cl)cc4c3=O)C(=O)N2CCN2CCOCC2)cc1 (stereo not drawn)	10	-3	8	2	-15
COc1ccc(S(=O)(=O)N2CCN(c3ccc(C)cc3C)CC2)cc1OC	103*	0	1	-1	20
CC(=O)/C(=N\Nc1ccccc1)Sc1cccc2cccnc12	6	0	-23	-1	38
Nc1ccc2c(c1)Cc1cc([N+](=O)[O-])ccc1-2	52*	1	20	0	-16
CC1(C)C(=O)OC(c2c(F)c(F)c(F)c(F)c2F)C2(CCCCC2)C1=O (stereo not drawn)	2	-1	-15	0	57*
SMILES	S1P3 antagonist	PERK inh	S1P4 antagonist	S1P4 ag	Calpain2 inh
CCn1cnc2scc(-c3ccccc3)c2c1=O	19	-1	-10	-3	-9
O=c1[nH]c(C2CCN(S(=O)(=O)c3ccccc3)CC2)nc2c1nnn2Cc1ccccc1	-6	1	-5	-1	-92
CC(C)(C)C(=O)Cn1ncc(N2CCCC2)c(Br)c1=O	nt	0	-12	0	-18
COc1ccc(CCC(=O)NC(C)C)cc1	1	1	-21	1	5
O=C(CSc1ccc2nnc(-c3ccncc3)n2n1)Nc1nccs1	-1	1	2	0	65*
O=C(CCC(=O)N1CCN(S(=O)(=O)c2ccc(Cl)cc2)CC1)Nc1cccc(Br)c1	-1	-1	-6	1	83*
COC(=O)C(N)Cc1ccc(O)cc1 (stereo not drawn)	nt	0	1	-3	-16
COC(=O)C(Nc1ccccc1Cl)(c1cc(C)c(O)c(C)c1)C(F)(F)F (stereo not drawn)	nt	1	16	0	52*
CC(C)CCNC(=O)[C@H](CC(C)C)NC(=O)[C@H]1O[C@@H]1C(=O)O	-18	1	-22	2	100*
CCOc1ccccc1/C=N/NC(=O)CNC(=O)c1cccs1	-13	-1	-15	0	14
CCN(CC)c1ccc(/C=N/N2CCN(c3ccccn3)CC2)cc1	-6	3.0*	5	1	-7
